# Inconclusive results are not listed. A call without a number means that no potency is given here. A number with no mark means an inactive call. The source made the active and inactive calls. Calls follow the shape of the dose curve; as a rule, active = well fitted activation curve with a large enough effect in the repeat runs; inconclusive = weak or mixed curves; inactive = no such curve, though single readings can be large or run the other way.
# Target: Aryl hydrocarbon receptor (Homo sapiens) (UniProt P35869)
# Assay: qHTS assay to identify small molecule that activate the aryl hydrocarbon receptor (AhR) signaling pathway (AID 743085); also: nearly all actives have a fitted effect of over 15% in size;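 as to activation: HG2L7.5c1 human HepG2 liver cells with stably integrated DRE-driven firefly reporter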
# Conditions: HepG2 AhR-luc (HG2L7.5c1), luciferase, 24 h; series mostly up to 70.3 µM
# Source text: U.S. Tox21 Program National Center for Advancing Translational Sciences [NCATS] NIH Chemical Genomics Center [NCGC] U.S. Environmental Protection Agency [EPA] National Institutes of Environmental Health Sciences [NIEHS] National Toxicology Program [NTP] U.S. Food and Drug Administration [FDA] Tox21 Assay overview: The Aryl hydrocarbon Receptor (AhR), a member of the family of basic helix-loop-helix transcription factors, is crucial to adaptive responses to environmental changes. AhR mediates cellular responses to environmental pollutants such as aromatic hydrocarbons through induction of phase I and II enzymes but also interacts with other nuclear receptor signaling pathways. A cell based HepG2-AhR-luc assay (HG2L7.5c1 cell line, developed by Dr. Michael S. Denison, University of California at Davis, was used to assess the activation of AhR. HepG2 (human hepatocellular carcinoma) cells were stably transfected with an Ah receptor-responsive firefly luciferase reporter gene plasmid containing 20 dioxin responsive elements and luciferase reporter gene. Increased luciferase activity can be used to identify the compounds that induce AhR activation.
# Tox21 Assay Protocol Summary: 4000 cells in 5 uL/well were dispensed into white wall/solid bottom 1536-well plates using a Multidrop Combi (Thermo Fisher Scientific Inc., Waltham, MA) dispenser. After the assay plates were incubated at 37C for 5 h, 23 nL of compound or DMSO vehicle was transferred to the assay plates by a pintool station (Kalypsys, San Diego, CA). The plates were incubated at 37C for 24 hr. After 1 ul/well of CellTiter-Fluor reagent (Promega, Madison, WI) was added into the assay plates using a Flying Reagent Dispenser (FRD) (Aurora Discovery, CA), the assay plates were incubated at 37C for 30 min. The fluorescence intensity in the plates was measured using a ViewLux plate reader (PerkinElmer, Shelton, CT), followed by the addition of 4 uL of ONE-Glo Luciferase Assay reagent (Promega) using an FRD (Aurora Discovery). After the assay plates were incubated at room temperature for 30 min, luminescence intensity was measured using a ViewLux plate reader (Perkin Elmer).
# Potency is read from the fitted curve at half-maximal effect.
# Aryl hydrocarbon receptor (Homo sapiens), sequence (P35869 whole entry, looked up): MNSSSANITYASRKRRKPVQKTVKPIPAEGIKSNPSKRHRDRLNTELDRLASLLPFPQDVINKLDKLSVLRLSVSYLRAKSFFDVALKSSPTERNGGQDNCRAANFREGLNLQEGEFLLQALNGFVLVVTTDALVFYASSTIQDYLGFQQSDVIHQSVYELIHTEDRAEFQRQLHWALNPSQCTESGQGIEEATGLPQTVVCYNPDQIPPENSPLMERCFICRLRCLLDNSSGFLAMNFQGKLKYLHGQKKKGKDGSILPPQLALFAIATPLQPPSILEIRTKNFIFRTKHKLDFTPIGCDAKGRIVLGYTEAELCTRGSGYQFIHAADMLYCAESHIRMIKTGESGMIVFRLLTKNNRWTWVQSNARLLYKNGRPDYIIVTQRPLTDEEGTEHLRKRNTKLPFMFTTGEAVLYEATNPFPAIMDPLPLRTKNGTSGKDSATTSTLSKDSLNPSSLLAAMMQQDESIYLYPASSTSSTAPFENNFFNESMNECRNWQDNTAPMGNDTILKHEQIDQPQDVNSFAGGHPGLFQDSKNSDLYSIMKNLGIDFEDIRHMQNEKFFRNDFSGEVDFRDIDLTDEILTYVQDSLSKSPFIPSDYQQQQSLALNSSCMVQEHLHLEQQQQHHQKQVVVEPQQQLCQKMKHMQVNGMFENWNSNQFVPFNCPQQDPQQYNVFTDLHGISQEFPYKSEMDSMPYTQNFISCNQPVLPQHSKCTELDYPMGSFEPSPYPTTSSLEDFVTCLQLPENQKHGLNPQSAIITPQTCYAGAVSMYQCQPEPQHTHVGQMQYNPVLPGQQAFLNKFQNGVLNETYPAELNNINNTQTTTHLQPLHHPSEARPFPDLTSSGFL
Compound,Potency,activation
Cc1c(N=C=O)cccc1N=C=O,inactive,–
CCCCCCCCCCCCSC#N,inactive,–
Clc1nc2ccccc2nc1Cl,inactive,–
NC(=O)c1cc[n+](CC2=C(C(=O)[O-])N3C(=O)[C@@H](NC(=O)Cc4cccs4)[C@H]3SC2)cc1,inactive,–
O=P(c1ccccc1)(c1ccccc1)c1ccccc1,inactive,–
C=CC(C)CCC=C(C)C (stereo not given),inactive,–
COC=O,–,-0.706% [at 8.47 µM]
C/C(=C(\CCO)SS/C(CCO)=C(\C)N(C=O)Cc1cnc(C)nc1N)N(C=O)Cc1cnc(C)nc1N,inactive,–
OCC(O)c1ccccc1 (stereo not given),inactive,–
O=C(OC1C[C@H]2CC[C@@H](C1)[N+]21CCCC1)C(O)(c1ccccc1)c1ccccc1 (stereo not given in full),inactive,–
CCCCCO,inactive,–
O=C(O)c1cc(C(=O)O)c(C(=O)O)cc1C(=O)O,inactive,–
CCCc1nc(C)c2c(=O)[nH]c(-c3cc(S(=O)(=O)N4CCN(CC)CC4)ccc3OCC)nn12,inactive,–
O=C(Nc1ccc2c(c1)Cc1ccccc1-2)C(F)(F)F,61.1 µM (active),–
CCC(C)CCCC(C)(C)O (stereo not given),inactive,–
CC(C)Oc1ccccc1O,inactive,–
O=C(O)c1ccccc1[N+](=O)[O-],inactive,–
Cc1ccc2c(Cl)cc(Cl)c(O)c2n1,inactive,–
CCC1=C(C)CN(C(=O)NCCc2ccc(S(=O)(=O)NC(=O)NC3CCC(C)CC3)cc2)C1=O (stereo not given),inactive,–
C[C@H](CN1CCCC1)C(=O)c1ccc(C(F)(F)F)cc1,inactive,–

Compound,Potency,activation
Cc1ccccc1CCO,inactive,–
CC(C)C[C@H](NC(=O)[C@H](Cc1ccccc1)NC(=O)c1cnccn1)B(O)O,inactive,–
CC(C)CCCCCCCOC(=O)c1ccc(C(=O)OCCCCCCCC(C)C)c(C(=O)OCCCCCCCC(C)C)c1,inactive,–
O=C(O)CCc1nc2ccccc2[nH]1,inactive,–
O=C(O)c1cccc(C(=O)O)c1C(=O)O,inactive,–
COC(=O)C(C)(C)C,inactive,–
CC(=O)c1ccc(Cl)c(Cl)c1Cl,inactive,–
CCc1ccc2c(c1)C(=O)c1ccccc1C2=O,27.3 µM (active),–
COc1cc(CNC(=O)CCCC/C=C/C(C)C)ccc1O,inactive,–
Clc1cc(Cl)c2c(c1)N=C1CCCCCN1C2,inactive,–
CO[C@@H]1COCC[C@@H]1N[C@@H]1CC[C@@](C(=O)N2CCc3ncc(C(F)(F)F)cc3C2)(C(C)C)C1,inactive,–
O=Cc1ccc(Cl)c([N+](=O)[O-])c1,inactive,–
O=c1[nH]nc(-c2ccc([N+](=O)[O-])o2)o1,inactive,–
CCN(CCCCOC(=O)c1ccc(OC)c(OC)c1)C(C)Cc1ccc(OC)cc1 (stereo not given),inactive,–
N#CCCCC(C#N)CCC#N (stereo not given),inactive,–
CC(C)(C)c1ccc(CCC=O)cc1,inactive,–
O=C(O)c1c2ccccc2cc2ccccc12,inactive,–
CCCCCCCCCC(C)C=O (stereo not given),inactive,–
COC(=O)Cc1cccc2ccccc12,inactive,–
CCCC(=O)OCCC(C)C,inactive,–

# Reference: PubChem BioAssay (Tox21)
